Values joined by “and” are separate entries in the source; they are usually repeats but may differ in a detail not shown here. Equal entries are not always repeated. The whole screen tested about 5,500 compounds, of which about 2,000 (36%) were called active. Roughly 18% stayed inconclusive and do not appear here. Rule as the data show it: active = normalized growth mostly below about 0.91 (no sharp cut-off); inconclusive = no clear call, values can overlap the other calls; inactive = mostly above about 0.92. The list shows a part of the results.
Experiment: chemical genetic growth profiling, strain panel (AID 1159580);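 also: tested at 20 µM; growth read once vehicle control cultures reached saturation at 30 °C; 1 = growth at the plate median or of vehicle wells; lower values mean less growth of the strain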
Details: S. cerevisiae deletion strains, growth OD

Measured: normalized growth

CCCCCC(C)N (stereo unspecified)
inactive: locus YAL013W, strain DEP1, stronger effect = lower value 1.01 | locus YAL021C, strain ccr4, stronger effect = lower value 1.02 | locus YAL026C, strain drs2, stronger effect = lower value 1.02 | locus YAL030W, strain snc1, stronger effect = lower value 1.02 | locus YBL061C, strain skt5, stronger effect = lower value 1.03 | locus YBR009C, strain hhf1, stronger effect = lower value 1.03 | locus YBR021W, strain FUR4, stronger effect = lower value 1.01 | locus YBR023C, strain chs3, stronger effect = lower value 1.05 | locus YBR171W, strain sec66, stronger effect = lower value 1.04 | locus YBR229C, strain ROT2, stronger effect = lower value 1.01 | locus YBR231C, strain swc5, stronger effect = lower value 1.04 | locus YBR279W, strain paf1, stronger effect = lower value 1.02 | locus YCL011C, strain gbp2, stronger effect = lower value 1.02 | locus YCL016C, strain dcc1, stronger effect = lower value 1.03 | locus YCL029C, strain bik1, stronger effect = lower value 0.994 | locus YCL061C, strain MRC1, stronger effect = lower value 1.02 | locus YCL069W, strain vba3, stronger effect = lower value 1.03 | locus YCR088W, strain abp1, stronger effect = lower value 1.02 | locus YDL005C, strain med2, stronger effect = lower value 1.04 | locus YDL035C, strain GPR1, stronger effect = lower value 1.02 | locus YDL040C, strain nat1, stronger effect = lower value 1.03 | locus YDL074C, strain BRE1, stronger effect = lower value 1.02 | locus YDL101C, strain DUN1, stronger effect = lower value 1 | locus YDL134C, strain PPH21, stronger effect = lower value 1.02 | locus YDL185W, strain tfp1, stronger effect = lower value 0.999 | locus YDL192W, strain arf1, stronger effect = lower value 0.997 | locus YDR001C, strain nth1, stronger effect = lower value 1.02 | locus YDR069C, strain doa4, stronger effect = lower value 1.01 | locus YDR101C, strain arx1, stronger effect = lower value 0.99 | locus YDR137W, strain rgp1, stronger effect = lower value 1.08 | locus YDR150W, strain NUM1, stronger effect = lower value 1.02 | locus YDR159W, strain sac3, stronger effect = lower value 1.02 | locus YDR162C, strain NBP2, stronger effect = lower value 1.01 | locus YDR195W, strain ref2 1.03 | locus YDR297W, strain sur2, stronger effect = lower value 1.02 | locus YDR318W, strain mcm21, stronger effect = lower value 0.994 | locus YDR334W, strain swr1, stronger effect = lower value 1.02 | locus YDR335W, strain msn5, stronger effect = lower value 1.03 | locus YDR388W, stronger effect = lower value 0.993 | locus YDR392W, strain spt3, stronger effect = lower value 0.996 | locus YDR502C, strain sam2, stronger effect = lower value 0.993 | locus YEL003W, strain gim4, stronger effect = lower value 1.02 | locus YEL037C, strain rad23, stronger effect = lower value 1.02 | locus YEL061C, strain CIN8 (second series), stronger effect = lower value 1.03 | locus YEL061C, strain CIN8, stronger effect = lower value 1.01 | locus YER015W, strain faa2, stronger effect = lower value 1.02 | locus YER016W, strain bim1, stronger effect = lower value 1.02 | locus YER110C, stronger effect = lower value 0.989 | locus YER111C, strain swi4, stronger effect = lower value 1.03 | locus YER155C, strain BEM2 (second series), stronger effect = lower value 1 | locus YER155C, strain BEM2, stronger effect = lower value 1.02 | locus YER167W, strain BCK2, stronger effect = lower value 1.01 | locus YFR010W, strain ubp6, stronger effect = lower value 1.02 | locus YGL078C, strain dbp3, stronger effect = lower value 0.995 | locus YGL086W, strain mad1, stronger effect = lower value 1.01 | locus YGL167C, strain pmr1, stronger effect = lower value 1.03 | locus YGL173C, strain kem1, stronger effect = lower value 1.03 | locus YGL227W, strain vid30, stronger effect = lower value 1.02 | locus YGL240W, strain doc1, stronger effect = lower value 1.02 | locus YGL248W, strain PDE1, stronger effect = lower value 1 | locus YGL253W, strain hxk2, stronger effect = lower value 1.03 | locus YGR078C, strain PAC10, stronger effect = lower value 0.908 | locus YGR135W, strain pre9, stronger effect = lower value 0.996 | locus YGR229C, strain SMI1, stronger effect = lower value 1.01 | locus YGR252W, strain gcn5, stronger effect = lower value 1.05 | locus YHR027C, strain rpn1, stronger effect = lower value 1.02 | locus YHR030C, strain SLT2, stronger effect = lower value 1.02 and 1.01 | locus YHR079C, strain IRE1 (second series), stronger effect = lower value 0.996 | locus YHR079C, strain IRE1, stronger effect = lower value 0.99 | locus YHR094C, strain hxt1, stronger effect = lower value 0.998 | locus YHR129C, strain ARP1, stronger effect = lower value 1.01 | locus YHR142W, strain chs7, stronger effect = lower value 1.04 | locus YHR200W, strain rpn10, stronger effect = lower value 0.996 | locus YIL066C, strain RNR3, stronger effect = lower value 1.02 | locus YIL073C, strain SPO22, stronger effect = lower value 0.987 | locus YIL125W, strain kgd1, stronger effect = lower value 1 | locus YIR030C, strain dcg1, stronger effect = lower value 0.996 | locus YJL092W, strain hpr5, stronger effect = lower value 1.02 | locus YJL095W, strain BCK1 (second series), stronger effect = lower value 1.02 | locus YJL095W, strain BCK1, stronger effect = lower value 0.999 and 1 | locus YJL115W, strain asf1, stronger effect = lower value 1.02 | locus YJL129C, strain trk1, stronger effect = lower value 1.05 | locus YJL134W, strain LCB3, stronger effect = lower value 1 | locus YJL154C, strain vps35, stronger effect = lower value 1.01 | locus YJL164C, strain tpk1, stronger effect = lower value 1.02 | locus YJL166W, strain qcr8, stronger effect = lower value 1.02 | locus YJL168C, strain set2, stronger effect = lower value 0.991 | locus YJL187C, strain SWE1 (second series), stronger effect = lower value 1.01 | locus YJL187C, strain SWE1, stronger effect = lower value 1.02 | locus YJR043C, strain POL32, stronger effect = lower value 0.998 | locus YJR066W, strain TOR1, stronger effect = lower value 0.942

Reference: PubChem BioAssay AID1159580 (chemical genetic matrix, 2015)
